In ChEMBL document CHEMBL1961873, “Compounds: GSK PKIS; Assays: Nanosyn kinase panel” (2012) one finds inhibition data, which are given here for two compounds.

In experiment [1] the target is T1, Inhibitor of nuclear factor kappa-B kinase subunit epsilon (Homo sapiens) (UniProt Q14164).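 Further: reported values are averaged percent inhibition figures against human IKKε.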
T1 sequence (whole entry): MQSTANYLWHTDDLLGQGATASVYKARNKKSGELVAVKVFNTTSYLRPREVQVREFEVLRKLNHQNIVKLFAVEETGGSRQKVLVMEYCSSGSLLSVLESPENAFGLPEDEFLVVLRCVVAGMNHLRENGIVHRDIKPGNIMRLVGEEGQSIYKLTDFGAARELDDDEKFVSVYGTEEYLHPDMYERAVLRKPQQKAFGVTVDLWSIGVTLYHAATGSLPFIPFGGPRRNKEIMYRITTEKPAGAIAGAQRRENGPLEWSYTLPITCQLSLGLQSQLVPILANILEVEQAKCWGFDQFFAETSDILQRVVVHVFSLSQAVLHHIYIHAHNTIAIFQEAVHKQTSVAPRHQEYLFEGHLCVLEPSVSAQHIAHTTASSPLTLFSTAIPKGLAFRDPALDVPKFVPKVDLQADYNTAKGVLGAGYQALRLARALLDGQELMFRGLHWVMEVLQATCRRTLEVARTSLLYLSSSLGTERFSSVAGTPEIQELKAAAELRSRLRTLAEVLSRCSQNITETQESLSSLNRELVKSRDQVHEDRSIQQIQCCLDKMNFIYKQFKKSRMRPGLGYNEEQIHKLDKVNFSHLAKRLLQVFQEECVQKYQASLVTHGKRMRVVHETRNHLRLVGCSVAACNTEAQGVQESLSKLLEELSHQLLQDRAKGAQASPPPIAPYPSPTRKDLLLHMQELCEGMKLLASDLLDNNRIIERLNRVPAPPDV
Particulars: at 1 µM.

Experiment [2] deals with T2, Serine/threonine-protein kinase Nek1 (Homo sapiens) (UniProt Q96PY6).
T2 sequence (whole entry): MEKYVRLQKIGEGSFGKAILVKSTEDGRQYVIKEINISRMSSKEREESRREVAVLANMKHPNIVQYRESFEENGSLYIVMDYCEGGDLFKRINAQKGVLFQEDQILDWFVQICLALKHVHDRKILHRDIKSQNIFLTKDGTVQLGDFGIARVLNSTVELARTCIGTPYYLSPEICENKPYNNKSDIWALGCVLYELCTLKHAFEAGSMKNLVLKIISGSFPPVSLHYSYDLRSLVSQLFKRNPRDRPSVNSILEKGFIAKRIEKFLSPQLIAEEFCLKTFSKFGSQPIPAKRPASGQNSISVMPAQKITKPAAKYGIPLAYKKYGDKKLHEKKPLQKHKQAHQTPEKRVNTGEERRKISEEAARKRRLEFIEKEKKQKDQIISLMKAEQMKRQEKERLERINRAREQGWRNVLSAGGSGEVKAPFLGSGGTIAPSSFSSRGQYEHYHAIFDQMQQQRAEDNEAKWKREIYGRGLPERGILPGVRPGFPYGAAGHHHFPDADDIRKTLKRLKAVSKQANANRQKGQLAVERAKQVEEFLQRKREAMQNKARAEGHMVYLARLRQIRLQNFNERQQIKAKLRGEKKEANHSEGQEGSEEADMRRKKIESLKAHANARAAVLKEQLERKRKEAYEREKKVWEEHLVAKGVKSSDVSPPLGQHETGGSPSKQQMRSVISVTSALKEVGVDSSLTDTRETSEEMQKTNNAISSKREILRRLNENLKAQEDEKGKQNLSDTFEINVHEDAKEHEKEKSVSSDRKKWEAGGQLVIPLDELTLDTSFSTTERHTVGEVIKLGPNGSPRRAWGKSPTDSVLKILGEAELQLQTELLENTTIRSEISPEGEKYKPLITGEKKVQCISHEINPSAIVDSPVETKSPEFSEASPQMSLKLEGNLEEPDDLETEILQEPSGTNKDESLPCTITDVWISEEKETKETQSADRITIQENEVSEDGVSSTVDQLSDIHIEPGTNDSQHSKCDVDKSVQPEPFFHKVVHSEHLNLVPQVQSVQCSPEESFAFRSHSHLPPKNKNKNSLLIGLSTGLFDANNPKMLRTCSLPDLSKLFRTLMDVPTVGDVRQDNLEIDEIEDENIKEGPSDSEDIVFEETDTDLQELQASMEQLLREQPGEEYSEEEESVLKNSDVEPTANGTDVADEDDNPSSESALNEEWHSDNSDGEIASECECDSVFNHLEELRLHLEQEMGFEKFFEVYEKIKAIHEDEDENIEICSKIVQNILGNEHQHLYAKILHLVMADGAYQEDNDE
Particulars: at 0.1 µM.

Experiment [3] has as its target T2, Serine/threonine-protein kinase Nek1 (Homo sapiens). To be noted: at 1 µM.
The target of experiment [4] is T3, Serine/threonine-protein kinase Nek2 (Homo sapiens) (UniProt P51955).
T3 sequence (whole entry): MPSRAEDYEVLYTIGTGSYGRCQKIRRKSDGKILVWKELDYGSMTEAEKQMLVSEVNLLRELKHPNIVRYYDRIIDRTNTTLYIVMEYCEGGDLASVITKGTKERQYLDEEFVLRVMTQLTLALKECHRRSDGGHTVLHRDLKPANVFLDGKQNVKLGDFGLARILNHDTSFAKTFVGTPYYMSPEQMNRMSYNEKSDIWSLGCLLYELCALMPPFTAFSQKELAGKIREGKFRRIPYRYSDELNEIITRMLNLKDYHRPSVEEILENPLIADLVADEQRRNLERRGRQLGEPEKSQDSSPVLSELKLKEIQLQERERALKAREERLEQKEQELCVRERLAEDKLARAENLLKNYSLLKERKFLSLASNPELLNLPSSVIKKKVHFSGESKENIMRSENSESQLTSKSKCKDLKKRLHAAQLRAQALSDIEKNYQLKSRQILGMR
Particulars: at 0.1 µM.

In experiment [5] the target is T3, Serine/threonine-protein kinase Nek2 (Homo sapiens). To be noted: at 1 µM.
Experiment [6] deals with Serine/threonine-protein kinase Nek6 (Homo sapiens) (UniProt Q9HC98). Particulars: at 0.1 µM.
Sequence of Serine/threonine-protein kinase Nek6 (Homo sapiens) (Q9HC98 whole entry): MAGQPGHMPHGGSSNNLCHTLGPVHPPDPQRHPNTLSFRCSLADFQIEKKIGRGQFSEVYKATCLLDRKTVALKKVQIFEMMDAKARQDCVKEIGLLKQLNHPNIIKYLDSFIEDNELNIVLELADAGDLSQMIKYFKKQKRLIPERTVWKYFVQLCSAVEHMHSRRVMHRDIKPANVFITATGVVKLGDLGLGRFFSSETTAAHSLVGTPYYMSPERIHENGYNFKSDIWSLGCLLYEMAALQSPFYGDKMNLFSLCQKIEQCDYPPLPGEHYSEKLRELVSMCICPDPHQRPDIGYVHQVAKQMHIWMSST
For experiment [7] the target is unchanged. Particulars: at 1 µM.
Experiment [8] concerns the target Serine/threonine-protein kinase Nek7 (Homo sapiens) (UniProt Q8TDX7). Particulars: at 0.1 µM.
Experiment [9] has the same target. To be noted: at 1 µM.
For experiment [10], the target named is T4, Serine/threonine-protein kinase Nek9 (Homo sapiens) (UniProt Q8TD19).
T4 sequence (whole entry): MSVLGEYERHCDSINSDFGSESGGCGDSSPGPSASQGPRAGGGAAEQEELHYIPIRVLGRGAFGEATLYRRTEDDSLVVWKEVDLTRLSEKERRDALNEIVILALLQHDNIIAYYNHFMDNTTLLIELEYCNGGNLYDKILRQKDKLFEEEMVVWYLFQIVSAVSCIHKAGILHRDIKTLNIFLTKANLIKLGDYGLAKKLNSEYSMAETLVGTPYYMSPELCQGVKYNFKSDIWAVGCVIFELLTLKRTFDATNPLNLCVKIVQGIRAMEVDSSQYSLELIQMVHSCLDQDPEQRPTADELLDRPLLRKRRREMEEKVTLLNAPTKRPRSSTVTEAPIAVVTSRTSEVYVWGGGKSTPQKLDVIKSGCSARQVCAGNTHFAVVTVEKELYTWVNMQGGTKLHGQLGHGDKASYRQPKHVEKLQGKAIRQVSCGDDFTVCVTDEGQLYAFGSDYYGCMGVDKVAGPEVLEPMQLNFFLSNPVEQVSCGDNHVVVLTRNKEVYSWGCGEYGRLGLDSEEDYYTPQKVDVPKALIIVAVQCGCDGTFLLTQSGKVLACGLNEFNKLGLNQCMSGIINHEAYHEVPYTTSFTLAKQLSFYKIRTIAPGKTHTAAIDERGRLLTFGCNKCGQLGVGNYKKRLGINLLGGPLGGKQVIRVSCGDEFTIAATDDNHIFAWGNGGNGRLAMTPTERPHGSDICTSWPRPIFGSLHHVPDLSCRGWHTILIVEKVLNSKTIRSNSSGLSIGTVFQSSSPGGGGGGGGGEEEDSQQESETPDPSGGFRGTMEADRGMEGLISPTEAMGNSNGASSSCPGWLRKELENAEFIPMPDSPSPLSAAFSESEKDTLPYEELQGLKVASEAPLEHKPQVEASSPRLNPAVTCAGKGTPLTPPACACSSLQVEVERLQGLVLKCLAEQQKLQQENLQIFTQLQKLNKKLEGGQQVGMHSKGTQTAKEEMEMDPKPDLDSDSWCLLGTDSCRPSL
Particulars: at 0.1 µM.

Experiment [11] addresses T4, Serine/threonine-protein kinase Nek9 (Homo sapiens). Particulars: at 1 µM.
The target of experiment [12] is Serine/threonine-protein kinase PLK1 (Homo sapiens) (UniProt P53350). To be noted: at 0.1 µM.
Sequence of Serine/threonine-protein kinase PLK1 (Homo sapiens) (P53350 whole entry): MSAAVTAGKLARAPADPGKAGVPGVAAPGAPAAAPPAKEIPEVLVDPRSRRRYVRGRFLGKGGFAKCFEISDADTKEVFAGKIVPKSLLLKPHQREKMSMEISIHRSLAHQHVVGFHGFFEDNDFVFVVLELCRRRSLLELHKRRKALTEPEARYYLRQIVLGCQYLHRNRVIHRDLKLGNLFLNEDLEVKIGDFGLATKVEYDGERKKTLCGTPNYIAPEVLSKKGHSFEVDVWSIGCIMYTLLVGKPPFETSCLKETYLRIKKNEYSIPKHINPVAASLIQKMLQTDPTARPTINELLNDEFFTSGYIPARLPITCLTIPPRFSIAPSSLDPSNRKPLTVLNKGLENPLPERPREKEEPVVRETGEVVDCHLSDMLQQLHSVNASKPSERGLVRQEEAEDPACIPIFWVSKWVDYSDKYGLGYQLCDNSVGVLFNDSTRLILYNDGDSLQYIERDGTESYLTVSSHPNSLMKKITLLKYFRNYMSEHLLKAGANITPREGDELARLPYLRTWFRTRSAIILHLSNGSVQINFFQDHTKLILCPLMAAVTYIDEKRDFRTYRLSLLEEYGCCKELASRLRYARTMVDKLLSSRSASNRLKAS
The target is the same in experiment [13]. To be noted: at 1 µM.
In experiment [14] the target is T5, Dual specificity protein kinase TTK (Homo sapiens) (UniProt P33981).
T5 sequence (whole entry): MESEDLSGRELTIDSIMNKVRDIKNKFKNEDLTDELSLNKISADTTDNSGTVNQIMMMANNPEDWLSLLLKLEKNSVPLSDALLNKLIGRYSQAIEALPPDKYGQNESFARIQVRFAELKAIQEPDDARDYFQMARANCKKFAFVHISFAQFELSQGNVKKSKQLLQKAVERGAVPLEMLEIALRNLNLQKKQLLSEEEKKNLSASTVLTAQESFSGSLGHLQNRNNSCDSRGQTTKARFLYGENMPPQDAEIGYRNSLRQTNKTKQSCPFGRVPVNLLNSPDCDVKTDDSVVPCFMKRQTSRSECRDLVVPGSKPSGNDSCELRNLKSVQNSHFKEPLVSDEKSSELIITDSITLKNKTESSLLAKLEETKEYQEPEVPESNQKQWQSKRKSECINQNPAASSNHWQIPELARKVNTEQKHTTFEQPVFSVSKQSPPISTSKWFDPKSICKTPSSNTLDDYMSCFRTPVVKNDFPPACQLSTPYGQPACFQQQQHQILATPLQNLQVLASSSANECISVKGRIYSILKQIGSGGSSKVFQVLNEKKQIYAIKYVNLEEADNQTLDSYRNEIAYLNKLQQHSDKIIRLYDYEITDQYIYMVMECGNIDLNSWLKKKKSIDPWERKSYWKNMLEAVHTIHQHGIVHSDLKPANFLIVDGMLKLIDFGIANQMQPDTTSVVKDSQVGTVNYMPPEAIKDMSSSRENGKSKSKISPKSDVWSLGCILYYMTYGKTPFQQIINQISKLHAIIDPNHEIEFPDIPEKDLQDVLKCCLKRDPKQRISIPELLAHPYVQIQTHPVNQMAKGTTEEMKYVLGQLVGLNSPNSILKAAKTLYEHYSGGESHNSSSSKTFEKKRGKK
Particulars: at 0.1 µM.

For experiment [15], the system named is T6, Receptor-type tyrosine-protein kinase FLT3 (Homo sapiens), P36888 [D835Y].
T6 sequence (whole entry): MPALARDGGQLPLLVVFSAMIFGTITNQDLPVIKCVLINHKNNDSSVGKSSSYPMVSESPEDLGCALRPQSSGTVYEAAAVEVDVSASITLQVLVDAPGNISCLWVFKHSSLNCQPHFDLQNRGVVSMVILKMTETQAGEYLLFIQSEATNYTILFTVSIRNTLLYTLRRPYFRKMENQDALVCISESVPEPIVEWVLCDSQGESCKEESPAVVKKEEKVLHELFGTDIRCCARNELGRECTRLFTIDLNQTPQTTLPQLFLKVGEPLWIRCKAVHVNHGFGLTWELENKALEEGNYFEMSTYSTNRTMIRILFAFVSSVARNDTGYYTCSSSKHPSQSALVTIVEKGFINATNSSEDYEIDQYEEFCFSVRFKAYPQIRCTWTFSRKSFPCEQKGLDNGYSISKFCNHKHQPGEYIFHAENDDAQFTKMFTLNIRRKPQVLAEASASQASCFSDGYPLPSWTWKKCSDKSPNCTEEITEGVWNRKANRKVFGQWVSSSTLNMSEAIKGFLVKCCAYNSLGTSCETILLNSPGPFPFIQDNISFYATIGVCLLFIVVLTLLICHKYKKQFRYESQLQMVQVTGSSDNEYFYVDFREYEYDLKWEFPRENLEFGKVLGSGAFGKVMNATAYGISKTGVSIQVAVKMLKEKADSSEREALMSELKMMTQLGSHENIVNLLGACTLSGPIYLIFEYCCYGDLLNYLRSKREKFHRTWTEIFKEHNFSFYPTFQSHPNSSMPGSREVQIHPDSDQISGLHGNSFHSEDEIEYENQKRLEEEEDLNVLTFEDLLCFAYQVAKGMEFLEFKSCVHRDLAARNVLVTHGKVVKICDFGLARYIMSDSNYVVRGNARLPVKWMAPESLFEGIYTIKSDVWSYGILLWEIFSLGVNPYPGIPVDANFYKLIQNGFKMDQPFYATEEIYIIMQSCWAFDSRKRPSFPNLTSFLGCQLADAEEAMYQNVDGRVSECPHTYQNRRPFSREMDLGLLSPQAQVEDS
Particulars: at 1 µM.

Experiment [16] concerns the target Vascular endothelial growth factor receptor 3 (Homo sapiens) (UniProt P35916). Particulars: at 0.1 µM.
The target is the same in experiment [17]. To be noted: at 1 µM.
Experiment [18] concerns the target Macrophage colony-stimulating factor 1 receptor (Homo sapiens) (UniProt P07333). To be noted: at 0.1 µM.
Experiment [19] has the same target. Particulars: at 1 µM.
Experiment [20] deals with Tyrosine-protein kinase Fyn (Homo sapiens) (UniProt P06241). Particulars: at 0.1 µM.
Sequence of Tyrosine-protein kinase Fyn (Homo sapiens) (P06241 2-537 limits assumed): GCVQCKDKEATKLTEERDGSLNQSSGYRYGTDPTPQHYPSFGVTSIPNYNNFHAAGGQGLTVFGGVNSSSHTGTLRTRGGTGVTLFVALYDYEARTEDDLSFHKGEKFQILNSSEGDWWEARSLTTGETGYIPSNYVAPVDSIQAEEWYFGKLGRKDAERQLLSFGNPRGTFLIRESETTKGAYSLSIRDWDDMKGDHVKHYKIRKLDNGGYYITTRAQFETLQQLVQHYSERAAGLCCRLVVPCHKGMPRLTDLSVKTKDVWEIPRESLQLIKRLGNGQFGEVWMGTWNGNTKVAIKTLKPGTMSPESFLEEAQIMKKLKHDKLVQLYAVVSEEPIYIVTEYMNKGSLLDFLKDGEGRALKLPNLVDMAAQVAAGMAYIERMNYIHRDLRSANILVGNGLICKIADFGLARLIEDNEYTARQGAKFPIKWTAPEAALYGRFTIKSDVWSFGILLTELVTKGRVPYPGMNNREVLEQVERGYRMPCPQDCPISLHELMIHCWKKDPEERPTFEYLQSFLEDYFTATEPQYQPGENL

The term inhibition denotes the relative decrease from the control value, in per cent.

Sequence of Serine/threonine-protein kinase Nek7 (Homo sapiens) (Q8TDX7 whole entry, looked up): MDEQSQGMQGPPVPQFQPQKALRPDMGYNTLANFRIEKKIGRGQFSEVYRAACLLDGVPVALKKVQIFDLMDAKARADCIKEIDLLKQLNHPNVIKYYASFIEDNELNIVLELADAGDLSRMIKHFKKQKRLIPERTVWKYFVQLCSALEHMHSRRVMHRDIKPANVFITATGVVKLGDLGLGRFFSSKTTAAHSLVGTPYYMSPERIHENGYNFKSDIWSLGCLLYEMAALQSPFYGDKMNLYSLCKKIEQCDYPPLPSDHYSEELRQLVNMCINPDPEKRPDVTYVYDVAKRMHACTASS
Sequence of Macrophage colony-stimulating factor 1 receptor (Homo sapiens) (P07333 whole entry): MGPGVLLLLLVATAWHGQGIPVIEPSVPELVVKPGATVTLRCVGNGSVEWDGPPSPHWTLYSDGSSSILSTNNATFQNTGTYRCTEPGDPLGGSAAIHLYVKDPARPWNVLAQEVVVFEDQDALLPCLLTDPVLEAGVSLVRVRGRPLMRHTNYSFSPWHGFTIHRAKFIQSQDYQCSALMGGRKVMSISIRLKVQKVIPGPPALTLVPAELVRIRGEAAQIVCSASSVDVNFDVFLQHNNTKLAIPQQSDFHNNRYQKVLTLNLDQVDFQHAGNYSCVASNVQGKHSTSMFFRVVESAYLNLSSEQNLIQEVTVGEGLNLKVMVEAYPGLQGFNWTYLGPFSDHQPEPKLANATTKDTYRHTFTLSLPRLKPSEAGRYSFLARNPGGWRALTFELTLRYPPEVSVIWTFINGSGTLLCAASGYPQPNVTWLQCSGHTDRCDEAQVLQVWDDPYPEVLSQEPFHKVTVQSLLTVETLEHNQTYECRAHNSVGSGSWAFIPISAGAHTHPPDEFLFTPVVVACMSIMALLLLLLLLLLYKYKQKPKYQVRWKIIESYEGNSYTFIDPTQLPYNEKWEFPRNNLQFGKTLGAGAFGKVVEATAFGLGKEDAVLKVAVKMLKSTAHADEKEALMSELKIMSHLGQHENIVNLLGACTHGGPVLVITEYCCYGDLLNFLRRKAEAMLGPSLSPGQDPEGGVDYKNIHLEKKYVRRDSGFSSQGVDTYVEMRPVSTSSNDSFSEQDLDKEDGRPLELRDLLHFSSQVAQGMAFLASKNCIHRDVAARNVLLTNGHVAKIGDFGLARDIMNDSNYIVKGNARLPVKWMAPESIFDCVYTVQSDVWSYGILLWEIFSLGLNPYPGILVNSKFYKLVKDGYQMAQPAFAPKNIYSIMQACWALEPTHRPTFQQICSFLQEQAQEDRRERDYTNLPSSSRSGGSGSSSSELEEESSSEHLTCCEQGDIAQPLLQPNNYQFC
Sequence of Vascular endothelial growth factor receptor 3 (Homo sapiens) (P35916 whole entry): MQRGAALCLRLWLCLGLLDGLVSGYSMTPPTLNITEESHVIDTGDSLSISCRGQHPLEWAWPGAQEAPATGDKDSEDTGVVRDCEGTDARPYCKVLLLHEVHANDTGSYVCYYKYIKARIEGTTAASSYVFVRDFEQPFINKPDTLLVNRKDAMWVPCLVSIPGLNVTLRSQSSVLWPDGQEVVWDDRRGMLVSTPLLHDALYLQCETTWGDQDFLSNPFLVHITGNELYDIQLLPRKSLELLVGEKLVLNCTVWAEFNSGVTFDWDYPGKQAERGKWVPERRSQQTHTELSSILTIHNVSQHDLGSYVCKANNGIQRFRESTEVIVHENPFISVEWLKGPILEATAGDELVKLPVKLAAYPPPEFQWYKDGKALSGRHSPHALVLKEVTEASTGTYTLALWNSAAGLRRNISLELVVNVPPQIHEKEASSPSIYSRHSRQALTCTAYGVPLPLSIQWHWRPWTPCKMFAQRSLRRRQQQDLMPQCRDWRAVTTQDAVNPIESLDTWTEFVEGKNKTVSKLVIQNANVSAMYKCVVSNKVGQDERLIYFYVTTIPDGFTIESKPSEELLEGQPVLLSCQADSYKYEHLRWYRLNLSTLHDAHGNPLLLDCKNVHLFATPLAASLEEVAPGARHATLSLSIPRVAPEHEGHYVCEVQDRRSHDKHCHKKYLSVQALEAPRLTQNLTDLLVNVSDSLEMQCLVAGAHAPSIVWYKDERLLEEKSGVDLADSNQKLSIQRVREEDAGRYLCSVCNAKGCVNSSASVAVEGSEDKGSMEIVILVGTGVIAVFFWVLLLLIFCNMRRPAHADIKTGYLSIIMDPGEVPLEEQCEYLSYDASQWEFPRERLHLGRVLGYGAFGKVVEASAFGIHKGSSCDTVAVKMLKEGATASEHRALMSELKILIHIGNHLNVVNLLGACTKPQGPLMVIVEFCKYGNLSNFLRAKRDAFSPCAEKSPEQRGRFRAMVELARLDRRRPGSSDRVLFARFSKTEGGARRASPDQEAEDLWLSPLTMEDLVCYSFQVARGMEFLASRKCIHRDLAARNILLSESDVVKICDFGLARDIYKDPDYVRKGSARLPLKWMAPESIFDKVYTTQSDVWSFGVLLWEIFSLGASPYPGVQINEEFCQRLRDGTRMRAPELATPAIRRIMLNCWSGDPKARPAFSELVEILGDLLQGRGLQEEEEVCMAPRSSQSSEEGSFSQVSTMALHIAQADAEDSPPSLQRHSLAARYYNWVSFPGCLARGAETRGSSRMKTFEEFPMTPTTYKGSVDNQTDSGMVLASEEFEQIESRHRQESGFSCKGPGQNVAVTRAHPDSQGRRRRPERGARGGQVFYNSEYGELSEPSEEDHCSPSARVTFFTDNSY

As for `CCC(=O)Nc1ccc(C)c(-c2ccc(C(=O)NCC3CC3)cc2)c1`, the inhibition in experiment [1] worked out at 4.21%; in experiment [2], 2.34%; in experiment [3] it was 2.64%; in experiment [4] it was 4.55%; in [5], 0.77%; in [6], 2.45%. The inhibition in experiment [7] is 0.12%; in experiment [8] it was 3.13%; in experiment [9], 8.32%; in experiment [10], 8.46%; in [11] it was 10.2%; in experiment [12], 5.02%. Besides, the inhibition in experiment [13] is 4.61%; in [14], 8.14%; in [15], 3.02%; in [16], 3.63%; in experiment [17] it was -1.74%; in experiment [18] it was -2.39%. Further, the figures for the inhibition in [19] and in [20] were 2.95% and 1.58%, respectively.
For `NS(=O)(=O)c1ccc(N/N=C2\C(=O)Nc3ccc(C(=O)NCCCn4ccnc4)cc32)cc1`, the inhibition was determined as 26.6% in [1]; 2.1% in experiment [2]; 4.83% in experiment [3]; 4.5% in [4]; 5.08% in experiment [5]; 2.7% in experiment [6]. For the same compound, the inhibition turned out to be 3.62% in [7]; 6.31% in experiment [8]; 5.01% in experiment [9]; 9.43% in experiment [10]; 19% in [11]; 6.29% in experiment [12]. For the same compound, the inhibition in [13] was found to be 4.25%; in experiment [14], 37.3%; in experiment [15], 32.9%; in [16], 4.15%; in [17] it was 26.7%; in experiment [18] it was 2.86%. Besides, the inhibition turned out to be 6.33% in [19] and 2.07% in experiment [20].
